These results are taken from PubChem BioAssay.

Test [1] is described as follows: optical density shifts of acrAB sulA E. coli – strain DRC41, OD650, 48 h, E. coli filamentation inducer project, primary screen (AID 1152).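 Note: E. coli MC1000 strain DRC41 lacking acrAB efflux pump and sulA.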 The note with it: higher = more signal, called active from +8 up or from −8 down.
Test [2] in a line: probe aLefty1 binding on compound microarray – biochemical, small-molecule microarray, 635/667 nm fluorescence, primary screen (AID 1153).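 Note: score merges spot fluorescence with signal-to-noise ratio from the scanned slide images.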 The note with it: higher = more signal.
Test [3] in a line: plasmodial surface anion channel blockers, osmotic lysis – cell-based, P. falciparum Indochina, OD700, 1 h, primary screen (AID 1154). The following applies: P. falciparum Indochina infected RBC osmotic lysis, higher = more signal, called active from +8 up or from −8 down.
The nature of test [4]: plasmodial surface anion channel blockers, osmotic lysis – cell-based, P. falciparum Indochina, OD700, 2 h, primary screen (AID 1155).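 Note: lysis reports solute entry through the parasite surface anion channel PSAC.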 The note with it: P. falciparum Indochina infected erythrocytes, higher = more signal, called active from +8 up or from −8 down.
Test [5] can be described thus: changes in parasitized red cell lysis, either direction – P. falciparum Indochina, OD700, 3 h, PSAC antagonist project, primary screen (AID 1156). The note with it: P. falciparum-infected erythrocytes, osmotic lysis, higher = more signal, called active from +8 up or from −8 down.
Test [6] in a line: plasmodial surface anion channel blockers, osmotic lysis – cell-based, P. falciparum Indochina, OD700, 18 h, primary screen (AID 1157). The following applies: P. falciparum Indochina infected erythrocytes, osmotic lysis OD700, 18 h; higher = more signal, called active from +8 up or from −8 down.
Test [7] can be described thus: S6 kinase pathway phospho-S6 level changes – cell-based, A549, cytoblot, luminescence, serum-stimulated, primary screen (AID 1158).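 Note: serum-stimulated A549 lung adenocarcinoma cells; signal is phosphorylated S6 detected by cytoblot immunostaining with HRP secondary.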 The following applies: 5 h, higher = more signal.
Test [8] deals with NADPH oxidase 2 (Homo sapiens) (UniProt P04839). The test can be described thus: compounds shifting NOX2 Amplex Red fluorescence – cell-based, HEK293-NOX2, PMA-stimulated, NOX inhibitor project, primary screen (AID 1159). Note: test concentration not given here. The following applies: 45 min, higher = more signal, called active from +8 up or from −8 down.
Sequence of NADPH oxidase 2 (Homo sapiens) (P04839 whole entry, looked up): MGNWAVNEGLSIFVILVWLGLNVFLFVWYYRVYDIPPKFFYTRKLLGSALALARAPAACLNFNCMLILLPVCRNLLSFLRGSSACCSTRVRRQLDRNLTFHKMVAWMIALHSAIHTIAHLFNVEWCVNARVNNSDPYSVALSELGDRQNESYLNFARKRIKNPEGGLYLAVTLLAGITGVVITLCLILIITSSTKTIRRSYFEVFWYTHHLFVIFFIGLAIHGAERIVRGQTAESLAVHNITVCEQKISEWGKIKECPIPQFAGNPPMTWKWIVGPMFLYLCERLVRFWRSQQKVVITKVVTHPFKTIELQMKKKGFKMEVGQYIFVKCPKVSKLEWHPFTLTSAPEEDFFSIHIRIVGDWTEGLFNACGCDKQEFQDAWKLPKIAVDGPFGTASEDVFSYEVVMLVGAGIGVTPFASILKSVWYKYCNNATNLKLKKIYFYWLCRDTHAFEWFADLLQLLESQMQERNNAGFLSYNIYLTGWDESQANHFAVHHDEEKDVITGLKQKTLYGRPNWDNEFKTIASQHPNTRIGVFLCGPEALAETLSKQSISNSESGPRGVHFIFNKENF
The target of test [9] is NADPH oxidase 4 (Homo sapiens) (UniProt Q9NPH5). The experiment in a line: compounds shifting NOX4 Amplex Red fluorescence – cell-based, HEK293-NOX4, tetracycline-induced, NOX inhibitor project, primary screen (AID 1160). The note with it: HEK293-NOX4, Amplex Red H2O2 fluorescence, 45 min; higher = more signal, called active from +8 up or from −8 down.
Sequence of NADPH oxidase 4 (Homo sapiens) (Q9NPH5 whole entry, looked up): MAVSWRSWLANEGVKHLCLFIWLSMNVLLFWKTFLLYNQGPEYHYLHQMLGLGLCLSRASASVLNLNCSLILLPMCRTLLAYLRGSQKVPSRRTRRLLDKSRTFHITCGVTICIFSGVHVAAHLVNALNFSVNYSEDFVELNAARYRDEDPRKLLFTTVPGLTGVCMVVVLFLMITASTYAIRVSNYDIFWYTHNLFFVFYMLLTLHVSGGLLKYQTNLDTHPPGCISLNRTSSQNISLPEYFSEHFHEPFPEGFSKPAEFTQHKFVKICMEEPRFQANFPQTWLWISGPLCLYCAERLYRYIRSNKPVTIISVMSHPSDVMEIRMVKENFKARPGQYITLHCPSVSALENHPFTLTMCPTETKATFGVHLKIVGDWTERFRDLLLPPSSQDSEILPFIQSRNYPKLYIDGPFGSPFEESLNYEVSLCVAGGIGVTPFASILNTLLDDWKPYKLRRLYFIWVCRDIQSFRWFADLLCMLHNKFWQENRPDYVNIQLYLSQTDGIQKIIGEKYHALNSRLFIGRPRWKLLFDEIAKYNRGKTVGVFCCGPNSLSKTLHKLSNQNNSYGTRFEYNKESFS
Test [10] addresses NADPH oxidase 5 (Homo sapiens) (UniProt Q96PH1). The experiment in a line: compounds shifting NOX5 Amplex Red fluorescence – cell-based, HEK293-NOX5, NOX inhibitor project, primary screen (AID 1161). The note with it: HEK293-NOX5, ionomycin, 45 min, higher = more signal.
Test [11] is described as follows: compound effects on lung adenocarcinoma cell viability – A549, calcein-AM fluorescence, 48 h, basal, profiling panel (AID 1162). Note: test concentration not given here. The note with it: higher = more signal.
Test [12] in a line: compound effects on differentiated 3T3-L1 adipocyte viability – cell-based, 3T3-L1 adipocytes, calcein-AM fluorescence, 48 h, basal, profiling panel (AID 1163). Note: test concentration not given here. The note with it: 3T3-L1 adipocytes viability, higher = more signal.
Test [13] is described as follows: compound effects on hepatocellular carcinoma cell viability – HepG2, calcein-AM fluorescence, 48 h, basal, profiling panel (AID 1164). Note: test concentration not given here. The following applies: higher = more signal.
Test [14] in a line: compound effects on multiple myeloma cell viability – MM1S, calcein-AM fluorescence, 48 h, basal, profiling panel (AID 1165).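 Note: viability of MM1S multiple myeloma cells under basal unstimulated conditions; test concentration not given here.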 The note with it: higher = more signal.
Test [15] is described as follows: calcein-AM signal in unstimulated myeloma cells – cell-based, calcein-AM fluorescence, 48 h, PK04 Diversity Set, profiling panel (AID 1166).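 Note: cells grown under basal conditions without added stimulus; test concentration not given here.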 The note with it: RPMI8226 myeloma viability, higher = more signal.
The nature of test [16]: JC-1 mitochondrial signal, unstimulated HepG2 cells – cell-based, JC-1 fluorescence, 24 h, 100 nL compound, profiling panel (AID 1167). Note: test concentration not given here. The following applies: HepG2 mitochondrial potential, higher = more signal.
Test [17] in a line: JC-1 mitochondrial signal, unstimulated adipocytes – cell-based, JC-1 fluorescence, 3T3-L1 adipocytes, 24 h, 100 nL compound, profiling panel (AID 1168). Note: test concentration not given here. The following applies: JC-1 mitochondrial fluorescence, higher = more signal, called active from +8 up or from −8 down.
Test [18] can be described thus: JC-1 mitochondrial signal, unstimulated myeloma cells – cell-based, JC-1 fluorescence, RPMI8226, 24 h, 100 nL compound, profiling panel (AID 1169). Note: test concentration not given here. The note with it: JC-1 mitochondrial potential fluorescence, higher = more signal.
The nature of test [19]: JC-1 mitochondrial signal, unstimulated MM1S myeloma – cell-based, JC-1 fluorescence, 24 h, 100 nL compound, profiling panel (AID 1170). Note: test concentration not given here. The following applies: MM1S mitochondrial potential, higher = more signal.
A short description of test [20]: resazurin metabolic signal in A549 cells – cell-based, resazurin fluorescence, 24 h, PK04 Diversity Set, profiling panel (AID 1171). Note: test concentration not given here. The following applies: A549 viability, higher = more signal, called active from +8 up or from −8 down. Background: The colour change of resazurin is a common sign of viable cells or microbes.

Each structure is given as a SMILES string. Activity calls are given as the source filed them.

Sequence of NADPH oxidase 5 (Homo sapiens) (Q96PH1 whole entry, looked up): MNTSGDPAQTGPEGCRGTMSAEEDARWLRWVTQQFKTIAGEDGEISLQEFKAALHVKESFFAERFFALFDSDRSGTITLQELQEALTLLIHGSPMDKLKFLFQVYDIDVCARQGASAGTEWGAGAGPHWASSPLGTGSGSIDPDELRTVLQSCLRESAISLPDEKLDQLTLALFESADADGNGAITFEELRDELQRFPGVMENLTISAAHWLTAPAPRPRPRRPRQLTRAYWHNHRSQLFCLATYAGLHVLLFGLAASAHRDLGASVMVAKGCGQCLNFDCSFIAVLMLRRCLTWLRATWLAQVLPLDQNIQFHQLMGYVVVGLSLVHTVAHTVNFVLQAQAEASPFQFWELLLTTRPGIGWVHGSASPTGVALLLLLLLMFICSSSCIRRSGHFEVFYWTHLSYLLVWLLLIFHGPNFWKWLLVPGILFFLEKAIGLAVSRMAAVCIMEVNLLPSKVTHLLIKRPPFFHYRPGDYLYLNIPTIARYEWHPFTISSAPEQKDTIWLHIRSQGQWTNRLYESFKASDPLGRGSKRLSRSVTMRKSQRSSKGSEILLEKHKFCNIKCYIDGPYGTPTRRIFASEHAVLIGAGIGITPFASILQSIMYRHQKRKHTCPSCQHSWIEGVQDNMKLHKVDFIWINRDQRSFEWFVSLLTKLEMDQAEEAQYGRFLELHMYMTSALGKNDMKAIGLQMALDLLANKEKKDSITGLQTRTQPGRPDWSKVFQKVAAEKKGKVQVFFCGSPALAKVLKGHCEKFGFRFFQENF

`CCCNC(=O)[C@@H]1c2ccccc2C(=O)N(C2CCCCC2)[C@H]1c1ccc(CO)cc1`: the z-score in test [1] was -0.401 (inactive); in test [3], 11 (active); in [4], 0.867 (inactive); in test [5], 1.06 (inactive); in [6] it was 0.72 (inactive); in [7], -0.326. In addition, the z-score in [8] is 0.747 (inactive); in test [9], -0.201 (inactive); in test [10] it was -1.24; in test [11], 0.285; in test [12], -0.144; in test [13], 0.107. The z-score in [14] was -0.524; in [15] it was 0.0117; in test [16], 2.29; in test [17], 0.00608 (inactive); in [18], -0.192; in [19], -0.401. The z-score in test [20] was 1.58 (inactive). For the same compound, in test [2], the composite z-score was found to be 0.14.
In the case of `CO[C@H]1O[C@H](CO)[C@@H](OC(=O)CCc2ccccc2)[C@@H]2OC(=O)[C@H](Cc3cccc(Br)c3)C/C=C/C[C@@H](Cc3cccc(Br)c3)C(=O)O[C@@H]12`, the z-score in [1] was 3.1 (inactive); in [3], 1.18 (inactive); in [4] it was -0.807 (inactive); in test [5], -0.856 (inactive); in [6], -1.19 (inactive); in test [7], 2.26. Further, the z-score was 2.16 (inactive) in test [8]; 1.57 (inactive) in [9]; 1.28 in [10]; 1.28 in test [11]; 1.22 in test [12]; 2.26 in [13]. Also, the z-score in test [14] is 1.15; in test [15], 1.6; in [16], 1.01; in test [17], 1.6 (inactive); in [18], -0.359; in [19], 1.18. The z-score in [20] was 0.844 (inactive). The compound further had a composite z-score in test [2] of -0.139.
`O=C1C2C=CC(C(O)C#Cc3ccccc3)N(Nc3ccccc3)C2C(=O)N1c1ccccc1` (stereo not given): the z-score in test [1] is -0.559 (inactive); in [3], 4.69 (inactive); in [4], 1.8 (inactive); in test [5], 0.537 (inactive); in test [6] it was 1.49 (inactive); in test [7], -0.964. Also, the z-score in test [8] was -0.432 (inactive); in test [9], -4.44 (inactive); in test [10], -1.09; in test [11], -0.284; in test [12], -1.26; in test [13] it was -0.374. Also, the z-score in test [14] was 0.0195; in test [15], -0.619; in test [16], -1.53; in [17], -0.869 (inactive); in [18], -0.449; in test [19] it was -0.41. The z-score in test [20] is 0.0504 (inactive). In test [2], the composite z-score is -0.025.
With `O=C(NCc1ccccc1)[C@@]1(CCS(=O)(=O)c2ccccc2)COC(c2ccc(OCCCO)cc2)=N1`, the z-score in test [1] was 2.13 (inactive); in [3], 30.4 (active); in [4], 25.8 (active); in test [5], 3.7 (inactive); in [6] it was 5.53 (inactive); in test [7] it was 2.54. The z-score was -2.26 (inactive) in test [8]; -0.0883 (inactive) in [9]; -2.24 in test [10]; 1.29 in test [11]; 0.897 in test [12]; -0.0721 in test [13]. In addition, the z-score is -2.26 in [14]; -0.256 in test [15]; 1.61 in test [16]; 1.11 (inactive) in [17]; -0.263 in test [18]; -0.944 in test [19]. Besides, in [20], the z-score is -0.335 (inactive). The same compound had a composite z-score in test [2] of 0.715.
As to `N#Cc1ccc(NN2C(C(O)CCc3ccccc3)C=CC3C(=O)N(c4ccccc4)C(=O)C32)cc1` (stereo not given), the z-score was -0.487 (inactive) in test [1]; 11.9 (active) in [3]; 1.44 (inactive) in test [4]; 0.712 (inactive) in test [5]; -0.864 (inactive) in test [6]; 0.843 in test [7]. In addition, the z-score in test [8] was -2.47 (inactive); in test [9] it was -3.59 (inactive); in test [10], -1.41; in [11], 0.422; in [12] it was -0.191; in [13], 1.18. For the same compound, the z-score in test [14] was 0.197; in [15], -0.0961; in test [16], -0.256; in test [17] it was -0.0951 (inactive); in test [18] it was 0.245; in test [19] it was 0.419. Further, the z-score in [20] is 0.197 (inactive). Further, in test [2], the composite z-score was 0.272.
